Reference: paper PMC5540273 (PLoS ONE, 2017)

What was measured:
Settings in all cases: concentration: 1 μM, replicates: in singlicate; n = 1
HPK1 = system: HPK1
HUNK = system: HUNK
ICK = system: ICK
IGF1R = system: IGF1R
IKK-alpha = system: T1, IKK-alpha
T1 construct: gene CHUK

IKK-beta = system: T2, IKK-beta
T2 construct: gene IKBKB

IKK-epsilon = system: T3, IKK-epsilon
T3 construct: gene IKBKE

INSRR = system: INSRR
INSR = system: INSR
IRAK1 = system: IRAK1
IRAK3 = system: IRAK3
IRAK4 = system: IRAK4
ITK = system: ITK
[1] = system: JAK1(JH1domain-catalytic)
[2] = system: JAK1(JH2domain-pseudokinase)
[3] = system: JAK2(JH1domain-catalytic)
[4] = system: JAK3(JH1domain-catalytic)
JNK1 = system: T4, JNK1
T4 construct: gene MAPK8

JNK2 = system: T5, JNK2
T5 construct: gene MAPK9

JNK3 = system: T6, JNK3
T6 construct: gene MAPK10
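Further: KINOMEscan kinase panel screen.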

SMILES	%Inh (HPK1)	%Inh (HUNK)	%Inh (ICK)	%Inh (IGF1R)	%Inh (IKK-alpha)	%Inh (IKK-beta)	%Inh (IKK-epsilon)	%Inh (INSRR)	%Inh (INSR)	%Inh (IRAK1)	%Inh (IRAK3)	%Inh (IRAK4)	%Inh (ITK)	%Inh [1]	%Inh [2]	%Inh [3]	%Inh [4]	%Inh (JNK1)	%Inh (JNK2)	%Inh (JNK3)
c1ccc(-c2cc(-c3c[nH]nc3-c3ccccn3)ccn2)cc1 [GW576604]	25%	16%	0%	19%	0%	0%	0%	0%	2%	7%	0%	9%	3%	17%	0%	6%	0%	35%	65%	70%
COc1ccc(COc2cc(-n3cnc4ccccc43)sc2C(N)=O)cc1 [GSK1024304]	45%	14%	0%	8%	0%	17%	0%	0%	13%	0%	2%	2%	14%	0%	0%	0%	0%	18%	33%	10%
CC(C)Oc1ccc2c(-c3ccnc(Nc4ccc(N5CCN(C)CC5)cc4)n3)cnn2n1 [GW696155]	54%	0%	49%	0%	100%	100%	54%	0%	21%	99.9%	94.2%	60%	0%	48%	93.5%	99.4%	100%	100%	99.7%	99.9%
N#Cc1c(N2CCOCC2)sc(-c2ccn[nH]2)c1-c1ccc(Cl)cc1	0%	16%	24%	0%	10%	25%	0%	0%	0%	20%	16%	1%	6%	0%	29%	22%	0%	40%	23%	43%
Cc1c2ccc(N(C)c3ccnc(Nc4cccc(S(N)(=O)=O)c4)n3)cc2nn1Cc1ccccc1.Cl.Cl [GW787226]	76%	30%	0%	34%	0%	0%	2%	58%	25%	0%	36%	0%	0%	36%	26%	31%	0%	0%	0%	0%
